Data published in PubChem BioAssay (Tox21).
Values joined by “and” are separate entries in the source; they are usually repeats but may differ in a detail not shown here. Identical values can stand only once. Inconclusive results are not listed. Some compounds were tested as several samples or in several runs, with calls that do not always agree. Active and inactive are the calls of the source. Unless noted, calls come from the whole dose curve; as a rule, active = well fitted curve in the direction sought with a large enough effect in the repeat runs; inconclusive = weak or mixed curves; inactive = no such curve, though single readings can be large; an effect the other way counts as inactive or inconclusive.

How the values were obtained:
[1] = qHTS assay to identify small molecule agonists of the estrogen related receptor signaling pathway with the pleiotropic PPARgamma coactivator (PGC) (AID 1224823)
How it was run: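 PGC/ERR reporter cells seeded 6 h, then exposed to compounds (23 nL in DMSO) for 18 h at 37 C. One-Glo luciferase luminescence read after 30 min at room temperature.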

[2] = qHTS assay to identify small molecule antagonists of the estrogen related receptor (ERR) signaling pathway from Tox21 library - cell viability counter screen (AID 1224834); note: nearly all actives have a fitted effect of over 30% in size; note: potency is the fitted concentration of half-maximal effect
How it was run: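 After 17.5 h of compound exposure at 37 C, ERR cells are incubated with CellTiter-Fluor for 30 min and fluorescence intensity serves as the viability measure.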

[3] = biological target: Luciferin 4-monooxygenase (Photinus pyralis) (UniProt P08659); assay: qHTS assay to identify small molecule inhibitors of firefly luciferase (AID 1224835); note: nearly all actives have a fitted effect of over 25% in size; note: potency is the fitted concentration of half-maximal effect
Luciferin 4-monooxygenase (Photinus pyralis), sequence (P08659 whole entry, looked up): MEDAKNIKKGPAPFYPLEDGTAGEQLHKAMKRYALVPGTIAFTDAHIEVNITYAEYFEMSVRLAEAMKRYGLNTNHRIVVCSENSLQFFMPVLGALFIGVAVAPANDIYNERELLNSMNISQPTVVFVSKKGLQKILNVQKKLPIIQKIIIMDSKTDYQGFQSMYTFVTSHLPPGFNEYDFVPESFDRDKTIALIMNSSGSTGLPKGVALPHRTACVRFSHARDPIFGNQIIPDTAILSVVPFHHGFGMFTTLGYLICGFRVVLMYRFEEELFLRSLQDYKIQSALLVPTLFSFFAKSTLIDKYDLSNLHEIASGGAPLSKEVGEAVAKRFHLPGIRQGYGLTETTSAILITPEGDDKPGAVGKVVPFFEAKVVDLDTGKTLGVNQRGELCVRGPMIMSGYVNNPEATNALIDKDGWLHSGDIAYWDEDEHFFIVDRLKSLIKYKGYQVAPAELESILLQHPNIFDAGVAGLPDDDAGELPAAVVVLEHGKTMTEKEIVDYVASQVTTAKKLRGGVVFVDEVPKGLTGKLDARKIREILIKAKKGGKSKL
How it was run: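 Inhibition of purified Photinus luciferase is measured by luminescence. Substrate levels (D-luciferin, ATP) sit at their KM values. Each compound is tested in a concentration series.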

[4] = qHTS assay to identify small molecule agonists of the constitutive androstane receptor (CAR) signaling pathway - cell viability counter screen (AID 1224836); note: nearly all actives have a fitted effect of over 45% in size
How it was run: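 Counter screen multiplexed with the CAR reporter readout: HepG2 cells co-transfected with hCAR and the CYP2B6-2.2kb construct receive a 15-concentration compound series and 0.75 uM PK11195 (final), then CellTiter-Fluor fluorescence is read after 23 h.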

[5] = qHTS assay to identify small molecule antagonists of the constitutive androstane receptor (CAR) signaling pathway - cell viability counter screen (AID 1224837); note: nearly all actives have a fitted effect of over 45% in size
How it was run: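 Counter screen run in HepG2-CYP2B6-hCAR cells: 4 hr settle, compound titration (15 concentrations) with 50 nM CITCO, 23 hr at 37 C/5% CO2, CellTiter-Fluor fluorescence.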

[6] = qHTS assay to identify small molecule antagonists of the estrogen related receptor signaling pathway with the pleiotropic PPARgamma coactivator (PGC) from Tox21 10K library - cell viability counter screen (AID 1224840; active = well fitted cell-killing curve with a large enough effect in the repeat runs, not every such curve was filed as active; note: nearly all actives have a fitted effect of over 40% in size; note: potency is the fitted concentration of half-maximal effect)
How it was run: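 Following seeding of 2,000 PGC/ERR cells/well and 6 hours' incubation, test compounds were delivered in DMSO. The plates then sat 17.5 hours at 37 C before a fluorogenic live-cell protease reagent (CellTiter-Fluor) was read after 30 min.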

[7] = biological target: Thyrotropin receptor (Homo sapiens) (UniProt P16473); assay: qHTS assay to identify small molecule agonists of the thyroid stimulating hormone receptor (TSHR) signaling pathway (AID 1224843; calls by dose curve; note: nearly all actives have a fitted effect of over 45% in size)
Thyrotropin receptor (Homo sapiens), sequence (P16473 whole entry, looked up): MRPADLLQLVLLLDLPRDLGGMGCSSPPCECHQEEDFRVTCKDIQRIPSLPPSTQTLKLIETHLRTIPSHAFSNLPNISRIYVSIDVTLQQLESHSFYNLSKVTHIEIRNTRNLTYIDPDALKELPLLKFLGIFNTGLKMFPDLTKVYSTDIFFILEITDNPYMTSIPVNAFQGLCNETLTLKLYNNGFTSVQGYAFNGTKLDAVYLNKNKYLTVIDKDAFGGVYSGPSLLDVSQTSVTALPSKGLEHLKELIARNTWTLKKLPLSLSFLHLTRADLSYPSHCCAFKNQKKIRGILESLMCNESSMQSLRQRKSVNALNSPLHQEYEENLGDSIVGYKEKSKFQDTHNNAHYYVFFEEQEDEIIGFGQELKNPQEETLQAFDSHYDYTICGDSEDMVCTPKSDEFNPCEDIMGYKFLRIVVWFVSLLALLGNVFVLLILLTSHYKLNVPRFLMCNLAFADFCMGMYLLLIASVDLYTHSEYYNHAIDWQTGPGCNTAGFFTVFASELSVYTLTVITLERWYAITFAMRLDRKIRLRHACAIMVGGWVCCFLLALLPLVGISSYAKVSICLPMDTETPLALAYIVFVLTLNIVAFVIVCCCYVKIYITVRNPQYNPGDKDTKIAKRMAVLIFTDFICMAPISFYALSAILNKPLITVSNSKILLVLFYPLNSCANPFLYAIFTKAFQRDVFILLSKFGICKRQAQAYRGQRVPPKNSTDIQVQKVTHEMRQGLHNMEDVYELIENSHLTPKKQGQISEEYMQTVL
How it was run: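 Screening of the Tox21 10K collection used HEK293 cells engineered with TSHR at 800 cells per well. After a 30-min room-temperature compound exposure, HTRF cAMP reagents were added and fluorescence recorded 1 h later.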

[8] = qHTS assay to identify small molecule agonists of the hypoxia (HIF-1) signaling pathway - cell viability counter screen (AID 1224844; calls by dose curve; note: nearly all actives have a fitted effect of over 50% in size)
How it was run: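 Cells (HRE-bla ME-180, 2,000 per well) sat 5 hrs at 37C, got compound for 17 hrs, were read for CCF4-AM FRET, and were finally lysed with CellTiter-Glo for a 30 min room-temperature luminescence read.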

[9] = qHTS assay to identify small molecule agonists of H2AX (AID 1224845; active = well fitted activation curve with a large enough effect in the signal ratio in the repeat runs, not every such curve was filed as active; the % refers to the signal ratio)
How it was run: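 Phospho-H2AX Ser139 measured by HTRF (ex 320 nm; em 665 and 620 nm) after 24 hr antibody incubation. Compounds, 15 concentrations, 0.76% DMSO, were applied to CHO-K1 cells for 3hr at 37C before lysis.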

[10] = qHTS assay to identify small molecule agonists of the hypoxia (HIF-1) signaling pathway (AID 1224846; active = well fitted activation curve with a large enough effect in the signal ratio in the repeat runs, not every such curve was filed as active; the % refers to the signal ratio)
How it was run: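 A low-serum medium (0.5% dialyzed FBS) holding 2,000 HRE-bla ME-180 cells per well is preincubated for 5 hrs, dosed with compounds by pintool, and kept a further 17 hrs at 37C, 5% CO2 before CCF4-AM FRET detection of beta-lactamase.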

[11] = qHTS assay to identify small molecule agonists of H2AX - cell viability counter screen (AID 1224847; calls by dose curve; note: top concentration of the series differs between compounds; nearly all actives have a fitted effect of over 30% in size)
How it was run: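 We seed wild-type CHO-K1 cells overnight, treat them for 3 hr at 37C with compounds in 15-concentration series, and quantify remaining viability by CellTiter-Glo luminescence.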

[12] = qHTS RealTime-Glo MT Cell Viability Assay in HepG2 cells - 24 hour (AID 1224867); note: nearly all actives have a fitted effect of over 50% in size
How it was run: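 Luminescence read-out: viable HepG2 cells reduce a prosubstrate to a NanoLuc substrate, giving a signal proportional to live cell number. Reads taken at 0, 8, 16, 24, 32 and 40 h of compound exposure at 37 C.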

[13] = qHTS RealTime-Glo MT Cell Viability Assay in HEK293 cells - 32 hour (AID 1224868); note: nearly all actives have a fitted effect of over 50% in size; note: potency is the fitted concentration of half-maximal effect
How it was run: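 Nonlytic real-time viability readout: viable cells convert prosubstrate to NanoLuc substrate, giving luminescence proportional to live cell number. HEK293, 600 cells/well, compound added after 5 h, continuous culture at 37 C.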

[14] = biological target: Nuclear receptor subfamily 1 group I member 3 (Homo sapiens) (UniProt Q14994); assay: qHTS assay to identify small molecule antagonists of the constitutive androstane receptor (CAR) signaling pathway (AID 1224838);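 note: HepG2 cells stably expressing hCAR with CYP2B6 luciferase reporter stimulated by CITCO; nearly all actives have a fitted effect of over 40% in size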
Nuclear receptor subfamily 1 group I member 3 (Homo sapiens), sequence (Q14994 whole entry, looked up): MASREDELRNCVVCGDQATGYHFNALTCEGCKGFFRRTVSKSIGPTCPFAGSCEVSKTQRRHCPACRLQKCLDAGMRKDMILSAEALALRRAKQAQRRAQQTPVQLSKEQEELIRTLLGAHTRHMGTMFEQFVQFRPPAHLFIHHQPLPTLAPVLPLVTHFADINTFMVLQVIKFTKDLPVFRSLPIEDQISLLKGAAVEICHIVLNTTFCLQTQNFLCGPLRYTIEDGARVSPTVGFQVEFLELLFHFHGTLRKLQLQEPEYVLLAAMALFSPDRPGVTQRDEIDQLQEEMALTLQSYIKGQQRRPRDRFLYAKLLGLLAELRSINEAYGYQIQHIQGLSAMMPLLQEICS
How it was run: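 Cell line: HepG2 double-stable for hCAR and CYP2B6-2.2kb reporter. Agonist: CITCO, 50 nM final. Compounds: 15 concentrations, 24 h, 37 C. Detection: ONE-Glo luminescence.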

[15] = biological target: Nuclear receptor subfamily 1 group I member 3 (Homo sapiens) (UniProt Q14994); assay: qHTS assay to identify small molecule agonists of the constitutive androstane receptor (CAR) signaling pathway (AID 1224839); note: nearly all actives have a fitted effect of over 15% in size; note: potency is the fitted concentration of half-maximal effect
How it was run: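 A 15-concentration quantitative screen uses HepG2 cells co-transfected stably with human CAR and CYP2B6-2.2kb reporter. Treatment lasts 24 h with 0.75 uM PK11195 final present; ONE-Glo luminescence is the signal.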

[16] = qHTS assay to identify small molecule antagonists of the estrogen related receptor signaling pathway with the pleiotropic PPARgamma coactivator (PGC) from Tox21 10K library (AID 1224841; call rule not given here; note: actives are mostly falling curves and most rising ones were filed inactive; nearly all actives have a fitted effect of over 50% in size)
How it was run: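 qHTS antagonist format: PGC/ERR cells, 2k/well, compound in DMSO by pin transfer after 6 h attachment, 18 h treatment at 37 C, One-Glo luminescence read at 30 min.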

[17] = qHTS assay to identify small molecule agonists of the estrogen related receptor signaling pathway with the pleiotropic PPARgamma coactivator (PGC) from Tox21 10K library (AID 1224842); note: nearly all actives have a fitted effect of over 15% in size
How it was run: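 Luminescence from One-Glo (30 min, room temperature) measured after PGC/ERR cells had 18 h at 37 C with pinned compound (23 nL in DMSO). Cells had been seeded at 2,000 per well and pre-incubated 6 h.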

[18] = qHTS assay to identify small molecule antagonists of the estrogen related receptor (ERR) signaling pathway from Tox21 library (AID 1224848); note: nearly all actives have a fitted effect of over 50% in size; note: potency is the fitted concentration of half-maximal effect
How it was run: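 Antagonist-mode screen of the Tox21 10K library in an NTP-provided ERR reporter cell line; 18 h compound exposure at 37 C, luminescence measured with ONE-Glo.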

[19] = A CellTox Green Cytotoxicity Assay to monitor cytotoxicity in HEK293 cells - 0 hour (AID 1224869); note: nearly all actives have a fitted effect of over 50% in size
How it was run: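 Fluorescence intensity, read at 0, 8, 16, 24, 32 and 40 h of compound treatment, reflected dye binding to DNA of dead HEK293 cells; compounds (23 nL, DMSO) were added 5 h after plating cells with reagent.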

[20] = qHTS assay to identify small molecule agonists of the estrogen related receptor (ERR) signaling pathway from Tox21 library (AID 1224849; calls by dose curve; note: nearly all actives have a fitted effect of over 15% in size); settings: ERR reporter cell line, ONE-Glo luciferase, 18 h
How it was run: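 Screening used an NTP-provided ERR luciferase cell line. Compounds in DMSO were added 6 h after seeding and left 18 h at 37 C before a 30 min ONE-Glo step and luminescence reading.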
% is set by controls: 0 for no effect and ±100 for the full control effect.

CNCC(O)c1ccc(O)cc1 (stereo not drawn)
inactive: outcome [1]

CC(C)c1cccc(C(C)C)c1O
inactive: outcome [1]

Cl/C=C/Cl
inactive: Potency [2] | Potency [3] | Potency [4] | Potency [5] | Potency [6] | Potency [7] | Potency [8] | Potency [9] | outcome [10] | Potency [11] | outcome [12] | Potency [13]

COc1cc(-c2ccc(N)c(OC)c2)ccc1N
inactive and 29.2 µM (active): Potency [6]
31.8 µM (active) and inactive: Potency [3]
active: Potency [2] 52 µM | Potency [15] 54.7 µM and 58.3 µM
inactive: Potency [4] | Potency [14] | Potency [16] | Potency [17] | outcome [10] | Potency [11] | outcome [12] | Potency [19]
inactive and 46.3 µM (active): Potency [18]
inactive and 37.1 µM (active): Potency [13]

O=P1(NCCCl)OCCCN1CCCl (stereo not drawn)
inactive: Potency [2] | Potency [3] | Potency [4] | Potency [14] | Potency [6] | Potency [16] | Potency [17] | Potency [7] | Potency [8] | Potency [9] | outcome [10] | Potency [11] | Potency [18] | activity change, positive = activation ([20]; at 42.5 µM (top of the series)) -0.35% | activity change, positive = activation ([20]; at 92.4 µM (top of the series)) 5.99% and 1.11% | outcome [12] | Potency [13]

O=[N+]([O-])c1ccc(Cl)cc1
inactive: Potency [2] | Potency [3] | Potency [4] | Potency [6] | Potency [7] | Potency [8] | Potency [9] | outcome [10] | Potency [11] | outcome [12] | Potency [13] | Potency [19]

Cc1ccc(N)cc1
14.9% (active) and 11.9% (inactive): activity change, positive = activation ([20]; at 92.4 µM (top of the series))
active: Potency [15] 2.45 µM
inactive: Potency [3] | Potency [4] | Potency [5] | Potency [14] | Potency [6] | Potency [16] | Potency [17] | Potency [7] | Potency [8] | Potency [9] | outcome [10] | Potency [11] | Potency [18] | outcome [12] | Potency [13] | Potency [19]

CCOP(=S)(OCC)Oc1ccc([N+](=O)[O-])cc1
inactive: Potency [2] | Potency [3] | Potency [4] | Potency [14] | Potency [6] | Potency [7] | Potency [8] | Potency [9] | outcome [10] | Potency [11] | outcome [12] | Potency [13] | Potency [19]

Cc1cccc(N)c1C
inactive: Potency [3] | Potency [4] | Potency [5] | Potency [14] | Potency [6] | Potency [7] | Potency [9] | outcome [10] | Potency [11] | outcome [12] | Potency [13] | Potency [19]
inactive and 61.1 µM (active): Potency [15]

CN(C)C(=O)Cl
inactive: Potency [2] | Potency [3] | Potency [4] | Potency [14] | Potency [15] | Potency [6] | Potency [16] | Potency [17] | Potency [7] | Potency [8] | Potency [9] | outcome [10] | Potency [11] | Potency [18] | activity change, positive = activation ([20]; at 92.4 µM (top of the series)) 5.68% and 6.16% | outcome [12] | Potency [13]

Oc1c(Br)cc(Br)cc1Br
inactive: Potency [3] | Potency [4] | Potency [5] | Potency [14] | Potency [15] | Potency [6] | Potency [7] | Potency [8] | Potency [9] | outcome [10] | Potency [11] | outcome [12] | Potency [13] | Potency [19]

CCOC(=O)CC(SP(=O)(OC)OC)C(=O)OCC (stereo not drawn)
inactive: Potency [3] | Potency [4] | Potency [5] | Potency [14] | Potency [15] | Potency [6] | Potency [7] | Potency [8] | Potency [9] | outcome [10] | Potency [11] | outcome [12] | Potency [13]

CN(C)C(=O)C(c1ccccc1)c1ccccc1
inactive: Potency [2] | Potency [3] | Potency [4] | Potency [14] | Potency [6] | Potency [9] | outcome [10] | Potency [11] | outcome [12] | Potency [13] | Potency [19]
active: Potency [15] 26.9 µM and 12.2 µM

OC[C@@H](O)[C@H]1O[C@@H]2O[C@H](C(Cl)(Cl)Cl)O[C@@H]2[C@H]1O
inactive: Potency [2] | Potency [3] | Potency [4] | Potency [14] | Potency [15] | Potency [6] | Potency [16] | Potency [17] | Potency [7] | Potency [8] | Potency [9] | outcome [10] | Potency [11] | Potency [18] | activity change, positive = activation ([20]; at 92.4 µM (top of the series)) 4.33% and 6.3% | outcome [12] | Potency [13] | Potency [19]

C/C=C/c1ccc2c(c1)OCO2
inactive: Potency [2] | Potency [3] | Potency [4] | Potency [14] | Potency [15] | Potency [6] | Potency [7] | Potency [9] | outcome [10] | Potency [11] | outcome [12] | Potency [13] | Potency [19]

CN(C)CCC#N
inactive: Potency [2] | Potency [3] | Potency [4] | Potency [5] | Potency [6] | Potency [9] | outcome [10] | Potency [11] | outcome [12] | Potency [13]
